The nature of test [1]: NCI Yeast Anticancer Drug Screen. Data for the rad50 strain (AID 155).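 Also: 0% = growth of vehicle-only cultures of the same strain.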 The note with it: S. cerevisiae rad50 strain growth inhibition, stronger effect = higher value. The method in brief: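 Relative growth inhibition (compound vs vehicle) was measured in yeast with a defined repair-gene alteration.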
Test [2] can be described thus: NCI Yeast Anticancer Drug Screen. Data for the mec2-1 strain (AID 157). The note with it: S. cerevisiae mec2-1 strain, stronger effect = higher value. Put shortly:
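Growth inhibition is read against vehicle-treated controls after compound exposure of the mec2-1 yeast strain, which is defective in DNA damage repair or cell cycle control.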

The nature of test [3]: NCI Yeast Anticancer Drug Screen. Data for the sgs1 mgt1 strain (AID 161).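 Also: 0% = growth of cultures given vehicle only.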 The following applies: S. cerevisiae sgs1 mgt1 strain, stronger effect = higher value. The method in brief:
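Percent growth inhibition was derived by comparing compound-exposed mutant yeast with vehicle-exposed cultures. The strain carries alterations in DNA damage repair.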

The nature of test [4]: NCI Yeast Anticancer Drug Screen. Data for the cln2 rad14 strain (AID 165).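 Also: 0% = growth equal to vehicle treated cultures.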 The following applies: S. cerevisiae cln2 rad14 strain, stronger effect = higher value. Put shortly: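 Growth inhibition, relative to vehicle-treated controls, is the read-out. The test organism is a yeast strain with defined genetic alterations, cln2 rad14.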
A short description of test [5]: NCI Yeast Anticancer Drug Screen. Data for the bub3 strain (AID 167). The following applies: S. cerevisiae bub3 mutant strain, stronger effect = higher value. The method in brief:
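Screening used yeast with an engineered genetic alteration affecting cell cycle control. Compound-exposed cultures were compared with vehicle cultures, and reduced growth was taken as inhibition.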

Test [6] can be described thus: NCI Yeast Anticancer Drug Screen. Data for the mlh1 rad18 strain (AID 175). The following applies: S. cerevisiae mlh1 rad18 strain growth inhibition, stronger effect = higher value. The method in brief: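 Cells of a genetically altered yeast strain, deficient in DNA damage repair, were treated with compound. Their growth was then compared with that of vehicle-treated cultures to give inhibition.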

[7] abbreviates: at 5.0 µM (retest, dose inferred, filed as 0.5).
Where [8] appears, read: at 50.0 µM (retest, dose inferred, filed as 5.0).

About 79,000 compounds went through this panel and 15% of them were active in at least one assay; those are over-represented in the sample as a whole. Values without a mark were called inactive. Active and inactive are the calls of the source. Rule as the data show it: active = growth inhibition above about 70%; inactive = the rest.

Regarding `COC1CC(C)(NC(C)=O)C2OC(c3ccccc3)OCC2O1` (configuration not stated), the growth inhibition in test [1] (setting [7]) is -5%; in test [1] (setting [8]), -16%; in test [1] (at 50.0 µM), 81.8% (active); in test [2] (setting [7]), -11%; in test [2] (setting [8]), -15%; in test [2] (at 50.0 µM) it was 81.2% (active). For the same compound, the growth inhibition was -7% in test [3] (setting [7]); -24% in test [3] (setting [8]); 71.9% (active) in test [3] (at 50.0 µM); -40% in test [4] (setting [7]); 10% in test [4] (setting [8]); 75.5% (active) in test [4] (at 50.0 µM). For the same compound, the growth inhibition in test [5] (setting [7]) is -21%; in test [5] (setting [8]) it was -8%; in test [5] (at 50.0 µM), 82.7% (active); in test [6] (setting [7]) it was -1%; in test [6] (setting [8]), -3%; in test [6] (at 50.0 µM), 70.4% (active).

For the compound `CC1Cc2ccc3c(c2C(c2ccc4c(c2)OCO4)C1C)OCO3` (configuration not stated), the growth inhibition in test [1] (setting [7]) is -4%; in test [1] (setting [8]), -16%; in test [1] (at 50.0 µM), -3.7%; in test [2] (setting [7]), 3%; in test [2] (setting [8]), -19%; in test [2] (at 50.0 µM), -15.1%. For the same compound, the growth inhibition in test [3] (setting [7]) was 1%; in test [3] (setting [8]), 14%; in test [3] (at 50.0 µM) it was -5.1%; in test [4] (setting [7]), -23%; in test [4] (setting [8]), -14%; in test [4] (at 50.0 µM) it was -4.7%. In addition, the growth inhibition in test [5] (setting [7]) was -5%; in test [5] (setting [8]), -3%; in test [5] (at 50.0 µM), -3.35%; in test [6] (setting [7]), -11%; in test [6] (setting [8]), 26%; in test [6] (at 50.0 µM) it was 8.9%.

For the compound `CCOC(=O)c1c(N)sc2c1CCCCC2`, the growth inhibition in test [1] (setting [7]) was -160%; in test [1] (setting [8]) it was -118%; in test [1] (at 50.0 µM), 47%; in test [2] (setting [7]) it was -51%; in test [2] (setting [8]) it was -25%; in test [2] (at 50.0 µM), 45.4%. In addition, the growth inhibition in test [3] (setting [7]) was -63%; in test [3] (setting [8]) it was 1%; in test [3] (at 50.0 µM) it was 52%; in test [4] (setting [7]), -53%; in test [4] (setting [8]), -52%; in test [4] (at 50.0 µM) it was 27.6%. In addition, the growth inhibition in test [5] (setting [7]) is -71%; in test [5] (setting [8]), -42%; in test [5] (at 50.0 µM) it was 50.4%; in test [6] (setting [7]) it was -142%; in test [6] (setting [8]) it was -88%; in test [6] (at 50.0 µM), 61.1%.

Turning to `O=C(Nc1ccc(F)c(Cl)c1)Oc1ccc(Br)cc1Br`, the growth inhibition in test [1] (setting [7]) is 10%; in test [1] (setting [8]) it was 52%; in test [1] (at 50.0 µM), 38.1%; in test [2] (setting [7]), 5%; in test [2] (setting [8]), 50%; in test [2] (at 50.0 µM), 56.8%. In addition, the growth inhibition was -2% in test [3] (setting [7]); 66% in test [3] (setting [8]); 65.8% in test [3] (at 50.0 µM); -5% in test [4] (setting [7]); 6% in test [4] (setting [8]); 11.3% in test [4] (at 50.0 µM). Moreover, the growth inhibition in test [5] (setting [7]) was -2%; in test [5] (setting [8]) it was 11%; in test [5] (at 50.0 µM) it was 15.5%; in test [6] (setting [7]), -3%; in test [6] (setting [8]), 80% (active); in test [6] (at 50.0 µM), 89.5% (active).

For the compound `CC(C)N(CCO)CC(O)Cn1cnc2c(N)ncnc21` (configuration not stated) (tested in a mixture with another compound), the growth inhibition in test [1] (setting [7]) was -17%; in test [1] (setting [8]), 0%; in test [1] (at 50.0 µM), -37.5%; in test [2] (setting [7]), -9%; in test [2] (setting [8]) it was -8%; in test [2] (at 50.0 µM) it was 7.75%. Further, the growth inhibition in test [3] (setting [7]) is -14%; in test [3] (setting [8]) it was 1%; in test [3] (at 50.0 µM), -15.6%; in test [4] (setting [7]), -18%; in test [4] (setting [8]), -6%; in test [4] (at 50.0 µM), 40.2%. The growth inhibition in test [5] (setting [7]) was -8%; in test [5] (setting [8]), -6%; in test [5] (at 50.0 µM) it was -4.65%; in test [6] (setting [7]), -8%; in test [6] (setting [8]), -5%; in test [6] (at 50.0 µM), 43%.

With `COC(=O)C1C2CC3c4[nH]c5cc(OC)c(Br)cc5c4CCN3CC2CC(OC(=O)c2cc(OC)c(OC)c(OC)c2)C1OC` (configuration not stated), the growth inhibition is -4% in test [1] (setting [7]); 91% (active) in test [1] (setting [8]); 89.7% (active) in test [1] (at 50.0 µM); -4% in test [2] (setting [7]); 74% (active) in test [2] (setting [8]); 87.5% (active) in test [2] (at 50.0 µM). In addition, the growth inhibition in test [3] (setting [7]) is -5%; in test [3] (setting [8]), 82% (active); in test [3] (at 50.0 µM), 86.2% (active); in test [4] (setting [7]), 8%; in test [4] (setting [8]) it was 86% (active); in test [4] (at 50.0 µM) it was 84.3% (active). The growth inhibition is -16% in test [5] (setting [7]); 87% (active) in test [5] (setting [8]); 86.2% (active) in test [5] (at 50.0 µM); -30% in test [6] (setting [7]); 97% (active) in test [6] (setting [8]); 86.6% (active) in test [6] (at 50.0 µM).

On to `O=S(=O)(Nc1ccc2c3c(cccc13)C=C2)c1ccccc1`, for which the growth inhibition in test [1] (setting [7]) was -1%; in test [1] (setting [8]), 98% (active); in test [1] (at 50.0 µM), 64.5%; in test [2] (setting [7]) it was -4%; in test [2] (setting [8]), 94% (active); in test [2] (at 50.0 µM), 75.2% (active). Further, the growth inhibition is -7% in test [3] (setting [7]); 97% (active) in test [3] (setting [8]); 79.8% (active) in test [3] (at 50.0 µM); -9% in test [4] (setting [7]); 96% (active) in test [4] (setting [8]); 61.3% in test [4] (at 50.0 µM). For the same compound, the growth inhibition was -1% in test [5] (setting [7]); 98% (active) in test [5] (setting [8]); 63.4% in test [5] (at 50.0 µM); -2% in test [6] (setting [7]); 97% (active) in test [6] (setting [8]); 92.3% (active) in test [6] (at 50.0 µM).

Turning to `O=C1NC(Cc2ccccc2)C(=O)O1` (configuration not stated), the growth inhibition in test [1] (setting [7]) is 0%; in test [1] (setting [8]), -6%; in test [1] (at 50.0 µM), -2.1%; in test [2] (setting [7]), -2%; in test [2] (setting [8]), -3%; in test [2] (at 50.0 µM), 3.35%. The growth inhibition is -3% in test [3] (setting [7]); 13% in test [3] (setting [8]); 11.1% in test [3] (at 50.0 µM); -11% in test [4] (setting [7]); 6% in test [4] (setting [8]); -13.8% in test [4] (at 50.0 µM). Further, the growth inhibition in test [5] (setting [7]) was -1%; in test [5] (setting [8]) it was -2%; in test [5] (at 50.0 µM), 43.9%; in test [6] (setting [7]), -1%; in test [6] (setting [8]), -6%; in test [6] (at 50.0 µM), 4.25%.

For the compound `O=c1c(Cl)nsnc1Cl`, the growth inhibition in test [1] (setting [7]) was 100% (active); in test [1] (setting [8]), 100% (active); in test [1] (at 50.0 µM) it was 99.6% (active); in test [2] (setting [7]), 100% (active); in test [2] (setting [8]), 100% (active); in test [2] (at 50.0 µM) it was 99.7% (active). In addition, the growth inhibition in test [3] (setting [7]) is 100% (active); in test [3] (setting [8]), 100% (active); in test [3] (at 50.0 µM), 99.6% (active); in test [4] (setting [7]) it was 99% (active); in test [4] (setting [8]) it was 100% (active); in test [4] (at 50.0 µM), 98% (active). In addition, the growth inhibition in test [5] (setting [7]) is 100% (active); in test [5] (setting [8]), 100% (active); in test [5] (at 50.0 µM), 99.7% (active); in test [6] (setting [7]), 99% (active); in test [6] (setting [8]) it was 100% (active); in test [6] (at 50.0 µM), 99.4% (active).

(Values after PubChem BioAssay (NCI).)
